Rows were chosen to be rich in hits. Some 1.7% of all compounds tested hit in one or more screens of this group.
PfHsp40 rescue: restores yeast growth despite PfHsp40 toxicity. S. cerevisiae expressing PfHsp40, growth rescue, ATP luminescence. growth rescue, % at 12.5 µM. 340,000 compounds, 0.68% hits. AID 504582; in the data active = growth rescue above about 28%, passing the limit was not always enough;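 note: yeast W303a lacking pdr1 and pdr3 grown in galactose medium; growth measured after three days at 30 °C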
CCHFV vOTU inh: blocks the CCHF virus ovarian tumor domain protease | CCHFV vOTU protease, Pep-AMC fluorescence | inhibition, % at 11.5 µM | 370,000 compounds, 0.55% hits | AID 651958; in the data active = inhibition above about 30%; note: 0% = vehicle wells with enzyme and 100% = no enzyme wells
RN4220 kill: kills Staphylococcus aureus RN4220; inhibition, % (test concentration not listed); AID 1259311; 330,000 compounds, 0.33% hits; S. aureus RN4220 growth, OD600, 16 h; in the data active = inhibition above about 85%;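 note: plate controls were untreated cells for no effect and reference antibiotic for full effect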
Mtb hypoxia inh: reduces hypoxia-regulated biosensor signal in M. tuberculosis. M. tuberculosis hypoxia-regulated fluorescent reporter, fluorescence. 300,000 compounds, 0.1% hits. fluorescence inhibition, % (test concentration not listed); in the data active = fluorescence inhibition mostly above about 23%, no sharp cut-off; inactive = mostly below about 17%
Sa ugtP lethal: growth inhibition of S. aureus ugtP deletion strain | S. aureus RN4220 ugtP deletion, OD600 growth, 16 h | growth inhibition, % (no concentration beside the values) | 330,000 compounds, 0.54% hits | AID 1259309; in the data active = growth inhibition above about 68%;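 note: plate controls were untreated wells for no effect and antibiotic for full effect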
Vc quorum ag: inducers of Vibrio cholerae quorum light production without autoinducers. AID 588436. 350,000 compounds, 0.16% hits. activation, % at 18.7 µM. V. cholerae BH1578 lux reporter, luminescence, 6 h; in the data active = activation mostly above about 9.7%, no sharp cut-off
An asterisk follows results filed as active; i = inactive; nt = no result shown.

SMILES | PfHsp40 rescue | CCHFV vOTU inh | RN4220 kill | Mtb hypoxia inh | Sa ugtP lethal | Vc quorum ag
NCCCCC1NC(=O)c2cc([N+](=O)[O-])cc(F)c2NCCCCC(C(N)=O)NC(=O)CNC1=O (stereo not given) | nt | nt | 6.7 | 1.1 | 1.2 | nt
O=C(Nc1ccc([N+](=O)[O-])cc1)Nc1ccc(OC(F)F)c(Cl)c1 | -0.5 | -7.8 | 98.9* | -5.7 | 99.8* | -0.3
COc1ccc(NC(=O)CSc2nncn2C)cc1OC | 0.0 | -4.3 | 5.1 | 10.9 | 4.7 | 16.7*
CCOc1ccc(CNC(=S)NN=Cc2ccncc2)cc1 | nt | nt | 4.0 | 1.4 | 0.1 | nt
Cc1ccc(O)c(-c2cc(-c3cccc(Br)c3)n[nH]2)c1 | 119.3* | 11.3 | 86.9* | -3.6 | 85.3 | -0.2
CN1CCN(c2ccc(NC(=S)NC(=O)/C=C/c3ccco3)cc2)CC1 | -0.7 | 8.7 | 0.0 | 9.9 | 89.1* | -0.3
COc1ccc(N(C(=O)c2ccncc2)S(=O)(=O)c2ccc(Cl)cc2)cc1 | 140.9* | nt | 0.7 | nt | -0.6 | 0.4
CS(=O)(=O)c1ccc([C@@H](O)[C@@H](CO)NC(=O)C(Cl)Cl)cc1 | 0.3 | -1.4 | nt | nt | nt | -0.3
COc1ccc(-c2ccc(N(C)C)cc2)cc1C1C2C=CCC[C@@]2(C)C(=O)N1Cc1ccccc1 (stereo not given in full) | nt | nt | -7.5 | -0.8 | 4.2 | nt
O=C(NN=Cc1ccc(OC(=O)c2ccccc2)cc1)c1cccc(O)c1 | nt | nt | 4.2 | 6.6 | -1.2 | nt
Cc1[nH]n2c(=O)cc(C(C)(C)C)nc2c1-c1ccccc1 | 0.3 | 25.0 | 65.3 | 5.7 | 95.8* | -0.6
CCCCCCCCCCS(=O)(=O)NN=Cc1ccccc1OC | nt | nt | 4.1 | 6.8 | 96.5* | nt
Nc1c(Cl)ncnc1NN=Cc1ccccn1 | nt | nt | -3.1 | 1.8 | -5.3 | nt
O=C(Nc1nnc(SCc2ccc(F)cc2)s1)c1ccccn1 | 161.4* | 17.0 | 98.4* | 5.7 | 98.9* | i
COc1cccc(C=NNc2ccc(Cl)nn2)c1OC | nt | nt | 4.2 | 12.9 | -8.6 | nt
COc1ccccc1CNc1nc2nc(C)c(Cl)c(=O)n2[nH]1 | 0.1 | 6.8 | 0.0 | 0.4 | 1.2 | 4.3
Cc1[nH]nc(SCC(=O)N2CCCCCC2)c1[N+](=O)[O-] | 49.1* | 14.9 | 0.3 | -0.4 | 4.1 | -0.6
CCN1CCN(c2ccc(S(=O)(=O)N3CCCCC3)cc2NC(=O)c2ccc(F)cc2)CC1 | -0.9 | -5.2 | 6.3 | 2.7 | 3.1 | -0.3
CCCS(=O)(=O)N1CCCC(C(=O)NCc2cccnc2)C1 (stereo not given) | -1.4 | 0.0 | -14.7 | 10.8 | -5.1 | nt
CCOC(=O)c1cccc(NC(=O)/C=C/c2cccc([N+](=O)[O-])c2)c1 | 1.3 | 11.6 | 0.6 | 6.1 | -13.9 | 1.7
N#CCCCC#Cc1ccc2c(c1)COc1c3ccccc3nn1-2 | 123.6* | 10.5 | 3.7 | 9.0 | 15.3 | -0.3
CC1CCc2nc(C(C#N)=Cc3cccnc3)sc2C1 (stereo not given) | nt | nt | 5.7 | 6.0 | -6.6 | nt
Clc1cccc(NN=Cc2ccncc2)c1 | nt | nt | 0.2 | 0.6 | -16.8 | nt
O=C(O)CCCCCN1C(=O)/C(=C/c2cn(-c3ccccc3)nc2-c2cccs2)SC1=S | 8.3 | -2.8 | 44.6 | 7.6 | 77.8 | nt
O=C(O)c1cccc(-n2sc3ccccc3c2=O)c1 | 52.1* | 16.7 | nt | nt | nt | i
SMILES | PfHsp40 rescue | CCHFV vOTU inh | RN4220 kill | Mtb hypoxia inh | Sa ugtP lethal | Vc quorum ag
COc1cccc(C2=CC(=O)CC(c3ccc(F)cc3)C2)c1OC (stereo not given) | nt | nt | 2.0 | 10.5 | 7.4 | nt
CC1=C/C(=N\OS(=O)(=O)c2ccccc2)C(C(C)C)=CC1=O | 46.3* | nt | nt | nt | nt | -0.2
Cc1ccc(C2=CC(c3ccc(C)cc3)n3ncnc3N2)cc1 (stereo not given) | 69.0* | -1.2 | 4.4 | 19.3 | 4.9 | 2.8
O=C(NN=Cc1cc([N+](=O)[O-])ccc1N1CCCCCC1)c1ccccn1 | nt | nt | 47.7 | 4.3 | 23.2 | nt
CN(C)c1ccc2nsnc2c1[N+](=O)[O-] | -0.7 | 13.9 | nt | nt | nt | -0.2
C=C(C)C1Cc2nc(N)nc(C)c2C1 (stereo not given) | -0.5 | 2.8 | 2.0 | 10.0 | 0.5 | i
CCCCCCCNC(=O)C1(CC2CC(c3cccc(Br)c3)=NO2)CCN(C(=O)CCCCCBr)CC1 (stereo not given) | 45.1* | 5.7 | nt | nt | nt | i
Cc1ccc(S(=O)(=O)c2ccc([N+](=O)[O-])o2)cc1 | 264.9* | 2.8 | nt | nt | nt | 3.9
CCOC(=O)C1=C(COC(=O)c2ccc(OC)c(S(=O)(=O)N3CCOCC3)c2)NC(=O)NC1C (stereo not given) | -1.9 | 16.9 | 1.3 | 18.0* | 1.7 | -0.7
O=C(O)CN1CCNCC1 | nt | nt | 6.8 | -6.5 | -1.0 | nt
CCOC(=O)NN=Cc1ccc(-c2cccc(C(F)(F)F)c2)o1 | nt | nt | 4.0 | 9.6 | -0.6 | nt
COc1c(OC(C)=O)c(=O)n2c3ccccc3c3ccnc1c32 | 27.1* | -3.2 | -1.3 | nt | 6.2 | -0.3
O=C(NN=Cc1ccc(OCC(=O)N2CCCC2)cc1)C(=O)Nc1ccccc1F | nt | nt | 6.8 | 2.7 | -0.1 | nt
Cc1ccc(NS(=O)(=O)c2ccc3c(c2)NC(=O)CCS3)c(Br)c1 | -0.3 | 14.9 | 98.2* | 11.1 | 96.0* | -0.4
CC(=O)c1nn(-c2ccc(Cl)cc2)cc1C(=O)c1ccc(C)cc1 | nt | 4.4 | -5.8 | 46.6* | -1.8 | i
CCCCN1CC(Cc2ccccc2)C(CC(=O)Nc2ccccc2)C1=O (stereo not given) | nt | nt | 4.9 | 10.1 | -0.2 | nt
Cc1ccccc1Cn1nnc(C(=O)Nc2ccc3c(c2)OCCO3)c1N | 105.8* | -3.6 | 0.3 | 12.7 | -4.3 | 1.4
O=C(Nc1cccc(-c2nc3ccccc3s2)c1)c1cccs1 | 403.4* | 1.8 | 21.1 | 14.3 | 74.5 | -0.2
COC1C=CO[C@@]2(C)Oc3c(C)c(O)c4c(O)c(c5c(nc6cc(C)ccn65)c4c3C2=O)NC(=O)C(C)=CC=CC(C)C(O)C(C)C(O)C(C)C(OC(C)=O)C1C (stereo not given in full) | nt | nt | 99.4* | nt | 99.4* | nt
CCCn1c(=C(C#N)C#N)sc(=C2C=Cc3ccccc3N2CC)c1=O | nt | nt | -0.2 | nt | 2.8 | nt
Cc1nnc(SCc2cc(=O)[nH]c(N=C(N)Nc3ccccc3)n2)s1 | nt | nt | 2.4 | 21.7 | 2.0 | nt
CCCCN(CC)S(=O)(=O)c1ccc(C(=O)Nc2nnc(-c3ccccc3Cl)o2)cc1 | -1.4 | nt | 99.8* | -2.9 | 99.9* | i
CCCCCCCCCCSc1n[nH]c(N)n1 | 303.0* | 24.4 | 16.1 | 9.9 | 83.8* | 2.3
O=C(CCN1C(=O)c2ccccc2C1=O)NC(=S)Nc1ccccc1 | 0.2 | 2.1 | 6.5 | 4.2 | 5.0 | i
C[C@H]1c2cccc(O)c2C(O)=C2C(=O)C3(O)C(O)=C(C(N)=O)C(=O)[C@@H](N(C)C)[C@@H]3[C@@H](O)[C@@H]21 (stereo not given in full) | -0.5 | 5.8 | nt | nt | nt | -3.0
CC1(C)Cc2cccc(OCC(=O)N3CCN(c4cccc(C(F)(F)F)c4)CC3)c2O1 | 41.0* | -1.5 | 2.3 | 4.4 | -2.1 | -1.6
Cc1[nH]n2c(=O)cc(-c3ccc([N+](=O)[O-])cc3)nc2c1-c1ccccc1 | 0.2 | 19.5 | 86.4* | nt | 75.5 | -0.3

High-throughput results deposited in PubChem by several laboratories.
